Each structure is given as a SMILES string. Results filed as inconclusive are left out. Active and inactive are the calls of the source. The call rests on the fitted dose curve; in most records, active means well fitted inhibition curve with a large enough effect; inconclusive means small, poorly fitted or top-dose-only effect; inactive means no such curve, though single readings can be large or run the other way.
On the % scale 0 is the no-effect control and ±100 the full control effect; potency means the concentration at half of the fitted maximal effect.

The assay deals with Cytochrome P450 2C19 (Homo sapiens) (UniProt P33261). Briefly: qHTS Assay for Inhibitors and Substrates of Cytochrome P450 2C19 (AID 899). Further: nearly all actives have a fitted effect of over 60% in size. Particulars: recombinant CYP2C19, luciferin-H EGE luminescence; series mostly up to 11.4 µM; activity, negative = inhibition: at the top concentration. The essentials: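 Signal comes from luciferase acting on luciferin released by CYP2C19-mediated hydroxylation of Luciferin-H EGE, 10uM (KM). Assay mix: 5nM enzyme, 50mM KPO4; 60 min at 37C with NADPH regeneration. Data normalized against 57uM ketoconazole.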
Cytochrome P450 2C19 (Homo sapiens), sequence (P33261 whole entry, looked up): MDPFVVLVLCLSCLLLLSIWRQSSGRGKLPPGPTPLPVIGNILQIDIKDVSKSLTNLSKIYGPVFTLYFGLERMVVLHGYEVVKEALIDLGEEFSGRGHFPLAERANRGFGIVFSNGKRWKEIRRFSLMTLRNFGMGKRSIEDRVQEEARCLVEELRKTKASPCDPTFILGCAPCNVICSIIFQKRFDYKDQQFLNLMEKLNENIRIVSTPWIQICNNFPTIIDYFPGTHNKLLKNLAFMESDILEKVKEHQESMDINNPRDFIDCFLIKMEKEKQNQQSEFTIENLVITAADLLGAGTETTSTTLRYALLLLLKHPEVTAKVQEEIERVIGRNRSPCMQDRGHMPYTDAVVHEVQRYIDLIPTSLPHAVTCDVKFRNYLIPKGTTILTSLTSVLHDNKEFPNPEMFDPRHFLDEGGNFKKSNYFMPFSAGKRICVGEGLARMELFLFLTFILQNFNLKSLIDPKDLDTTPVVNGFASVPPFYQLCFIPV
On to `COc1ccc(O[C@H]2C=C[C@@H](c3ccccc3)O[C@H]2COC(=O)N2CCCCC2)cc1`, for which the Potency was 501 nM (active).
The same measure, in the same setting: the result for `CCCNC(=O)OC[C@H]1O[C@@H](CCO/N=C\[C@@H](NS(=O)(=O)c2ccc(C)cc2)[C@H](C)/C=C\CC(=O)OC)C=C[C@@H]1Oc1ccc(OC)cc1` reads 3160 nM (active).
Regarding `C#CCCCO/N=C1/[C@H]2O[C@@H]2[C@@H](O)[C@H]2[C@H]1CCn1c(=O)n(Cc3cc4c(cc3Cl)OCO4)c(=O)n12`, the “activity, negative = inhibition” value is 108% (inactive).

For the origin of these results see PubChem BioAssay (NCATS).
